In PubChem BioAssay (NCI):
Compounds without any hit were thinned out: in the full panel of roughly 83,000, 20% have a hit.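 A percent growth of 40 corresponds to 60% growth inhibition; 0 means no net growth; -100 means all cells died. Active threshold: below 10.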 The source made the active and inactive calls.

These compounds were tested on HL-60(TB) leukemia (assay: NCI-60 one-dose screen, 48 h (100 = growth as untreated, 0 = no growth, -100 = all killed)). Conditions: 10 µM unless noted.

Row | Compound | growth
1 | CC(=O)Nc1cc(N2CCOCC2)c2nc(NC(=O)c3[nH]c(C)c(Cl)c3Cl)sc2c1 | 82.9% (inactive)
2 | Cc1nc2ncc(-c3ccc4ncnc(NCc5ccccc5)c4c3)cc2[nH]1 | 109% (inactive)
3 | CNC(=O)c1c(NC(=O)c2ccccc2C(F)(F)F)sc2c1CCC(=O)C2 | -10.5% (active)
4 | Cn1cc(CNc2nc3ccc(OC/C(=C/F)CN)cc3o2)ccc1=O | 101% (inactive)
5 | O=C(NCCNc1cc(-c2cn(-c3ccccc3)nc2-c2cccc(O)c2)ccn1)Nc1cc(C(F)(F)F)cc(C(F)(F)F)c1 | 97% (inactive)
6 | C#C[C@]1(O)CC[C@H]2[C@@H]3CC=C4c5sc(NCc6ccccc6)nc5CC[C@]4(C)[C@H]3CC[C@@]21C | 24% (inactive)
7 | CCCCCCOC(=O)c1cc(-c2ccc(F)cc2)nc2ccccc12 | 77.8% (inactive)
8 | Nc1cc(-c2c[nH]c3ccc(Cl)cc23)nc2cc(-c3c[nH]c4ccc(Cl)cc34)nn12 | 43.9% (inactive)
9 | Cc1cccc(NC(c2cc3cccc4ccc5cccc2c5c43)c2nnnn2C(C)(C)C)c1C (stereo not given) | 91.9% (inactive)
10 | NC(N)=Nc1ccc(Oc2cccc(NC(N)=Nc3ccc(Cl)c(C(F)(F)F)c3)c2)cc1 | 27.8% (inactive)
11 | N#Cc1c(NC(=O)c2ccc(F)c(Cl)c2)sc2c1CCC(=O)C2 | -14.5% (active)
12 | Nc1nc(-c2cccc([N+](=O)[O-])c2)c(N=Nc2ccc(Br)cc2)s1 | 100% (inactive)
13 | N#Cc1c(NC(=O)c2cccc(C(F)(F)F)c2F)sc2c1CCC(=O)C2 | -17.4% (active)
14 | CS(=O)(=O)Nc1cc(-c2ccc3ncc(C#N)c(NCc4cccc(F)c4)c3c2)cnc1Cl | 4.11% (active)
15 | COc1ccc2c(c1)c(-c1nnc(N)nc1-c1cn(C)c3ccccc13)cn2C | 72.6% (inactive)
16 | CS(=O)(=O)Nc1cc(-c2ccc3ncc(C#N)c(NCc4ccccc4)c3c2)cnc1Cl | -29.2% (active)
17 | Oc1ccc(CSc2nnc(-c3ccc(Oc4ccccc4)cc3)n2-c2ccccc2)c2cccnc12 | 10.1% (inactive)
18 | C#CCN(C)CCCOc1ccc(NCc2ccc(C(=O)NO)cc2)cc1Cl | 12% (inactive)
19 | CC(=O)Nc1ccccc1-c1nc2ccccc2s1 | 99.5% (inactive)
20 | Cc1csc(/N=C(N)/N=C(\N)c2cccc(Br)c2)n1 | 91.3% (inactive)

Row | Compound | growth
21 | O=C1/C(=C/C2=Cc3ccccc3OC2)SC(=S)N1c1ccc(F)cc1 | 95.2% (inactive)
22 | CC(C)N=C(N/C(N)=N/c1nc2ccccc2s1)NC(C)C | 41.7% (inactive)
23 | COc1cc(/C=C2\C(=O)Nc3ccccc32)ccc1OCc1ccc(F)cc1 | 115% (inactive)
24 | Oc1ccccc1-c1nnc(SCc2ccc(O)c3ncccc23)o1 | 26.3% (inactive)
25 | COC(=O)c1cccc(NC2=C(Cl)C(=O)C(C)=C(C)C2=O)c1 | 60.4% (inactive)
26 | Cc1ccc(-c2cc3nc(C(Cl)Cl)nc(C)n3n2)cc1 | 107% (inactive)
27 | O=C1c2c(c3c4cc(Br)ccc4[nH]c3c3ccc4ccccc4c23)C(=O)N1CCN1CCCCC1 | 1.48% (active)
28 | COc1ccc(-c2nc3cc(Cl)c(Cl)cc3n2CC(=O)N=Nc2c(O)[nH]c3ccc(Cl)cc23)cc1 | 59.7% (inactive)
29 | COc1ccc2[nH]cc(-c3nc(N)nnc3-c3cn(C)c4ccc(Br)cc34)c2c1 | -26.6% (active)
30 | CCN1C(=O)N(CC)C2SC(N/N=C/c3ccccc3)=NC21 (stereo not given) | 4% (active)
31 | Nc1nc(Nc2ccccc2SSc2ccccc2Nc2nc(N)nc(-c3ccc4ccccc4c3)n2)nc(-c2ccc3ccccc3c2)n1 | 112% (inactive)
32 | Cn1cc(-c2nnc(N)nc2-c2cn(C)c3ccc(F)cc23)c2cc(F)ccc21 | 79.3% (inactive)
33 | C#C[C@]1(O)CC[C@H]2[C@@H]3CC=C4c5sc(Nc6nc(C)cc(OC)n6)nc5CC[C@]4(C)[C@H]3CC[C@@]21C | 12.1% (inactive)
34 | COc1ccc(OC)c(NC2=C(Cl)C(=O)C(C)=C(C)C2=O)c1 | 74% (inactive)
35 | Fc1cccc(Cl)c1/C=N/Nc1nc(N/N=C/c2c(F)cccc2Cl)nc(N2CCCCC2)n1 | 1.27% (active)
36 | NC1CC2(CCN(c3cnc(C(=O)Nc4cc(F)cc5cccnc45)cn3)CC2)C1 | 50.6% (inactive)
37 | COc1ccc(N2C(=O)c3cc(OC)c(OC)cc3NC2SCc2ccccc2)cc1 (stereo not given) | 110% (inactive)
38 | CC(=O)c1cc(C(=O)c2ccc(Br)cc2)n2cc(C)cc(C)c12 | 83.3% (inactive)
39 | O=C(NCCCNc1cc(-c2cn(-c3ccccc3)nc2-c2cccc(O)c2)ccn1)Nc1cc(C(F)(F)F)cc(C(F)(F)F)c1 | 71.9% (inactive)
40 | Brc1cccc(-c2cc(-c3ccc4c(c3)OC=CO4)[nH]n2)c1 | 14.7% (inactive)
